# The source made the active and inactive calls.
# What was measured:
# [1] = tested on: Plasmodium falciparum Sir2 (PF13_0152, Sir2A); test: Plasmodium falciparum Sir2A binding compounds – biochemical, small-molecule microarray, 635 nm fluorescence, primary screen (AID 1098); conditions: fluorescence 635 nm, higher = more signal;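 note: score merges spot fluorescence intensity with its signal-to-noise ratio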
# [2] = probe aDKK1 binding to arrayed compounds – biochemical, biotinylated probe, 635/667 nm fluorescence, primary screen (AID 1099); conditions: small-molecule microarray, higher = more signal;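 note: score merges 667nm spot fluorescence with signal to noise across triplicate slides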
# [3] = probe aCHRDL2 binding to arrayed compounds – biochemical, biotinylated probe, 635/667 nm fluorescence, primary screen (AID 1100); conditions: small-molecule microarray, higher = more signal
# [4] = change in splice reporter luminescence, either direction, cell-based, HEK293, spliceosome inhibition project, primary screen (AID 1101); conditions: HEK293 splicing luciferase reporter, 24 h, higher = more signal, called active from +8 up or from −8 down;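 note: HEK293 cells carrying a splicing-competent luciferase reporter gene; test concentration not given here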
# [5] = target: Fibroblast growth factor 10 (Homo sapiens) (UniProt O15520); test: compounds binding fibroblast growth factor 10 – biochemical, small-molecule microarray, 635 nm fluorescence, primary screen (AID 1102); conditions: FGF10 binding, fluorescence 635 nm, higher = more signal
# Fibroblast growth factor 10 (Homo sapiens), sequence (O15520 whole entry, looked up): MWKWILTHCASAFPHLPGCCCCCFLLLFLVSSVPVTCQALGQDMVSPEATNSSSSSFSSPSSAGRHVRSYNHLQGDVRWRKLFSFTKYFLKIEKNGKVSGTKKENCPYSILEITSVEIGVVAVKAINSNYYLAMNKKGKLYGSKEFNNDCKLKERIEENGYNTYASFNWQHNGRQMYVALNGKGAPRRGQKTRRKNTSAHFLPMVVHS
# [6] = tested on: glycogen synthase kinase-3 (GSK3A per assay name; protocol says GSK3B); test: compounds binding glycogen synthase kinase-3 – biochemical, small-molecule microarray, 635 nm fluorescence, GSK3A, primary screen (AID 1103); conditions: fluorescence 635 nm, higher = more signal; note: the record names both GSK3A and GSK3B
# [7] = target: Epidermal growth factor receptor (Homo sapiens) (UniProt P00533); test: compounds binding epidermal growth factor receptor – biochemical, small-molecule microarray, 635 nm fluorescence, primary screen (AID 1104); conditions: EGFR binding, higher = more signal;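 note: score merges 667 nm emission intensity with spot signal to noise over triplicate slides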
# Epidermal growth factor receptor (Homo sapiens), sequence (P00533 whole entry, looked up): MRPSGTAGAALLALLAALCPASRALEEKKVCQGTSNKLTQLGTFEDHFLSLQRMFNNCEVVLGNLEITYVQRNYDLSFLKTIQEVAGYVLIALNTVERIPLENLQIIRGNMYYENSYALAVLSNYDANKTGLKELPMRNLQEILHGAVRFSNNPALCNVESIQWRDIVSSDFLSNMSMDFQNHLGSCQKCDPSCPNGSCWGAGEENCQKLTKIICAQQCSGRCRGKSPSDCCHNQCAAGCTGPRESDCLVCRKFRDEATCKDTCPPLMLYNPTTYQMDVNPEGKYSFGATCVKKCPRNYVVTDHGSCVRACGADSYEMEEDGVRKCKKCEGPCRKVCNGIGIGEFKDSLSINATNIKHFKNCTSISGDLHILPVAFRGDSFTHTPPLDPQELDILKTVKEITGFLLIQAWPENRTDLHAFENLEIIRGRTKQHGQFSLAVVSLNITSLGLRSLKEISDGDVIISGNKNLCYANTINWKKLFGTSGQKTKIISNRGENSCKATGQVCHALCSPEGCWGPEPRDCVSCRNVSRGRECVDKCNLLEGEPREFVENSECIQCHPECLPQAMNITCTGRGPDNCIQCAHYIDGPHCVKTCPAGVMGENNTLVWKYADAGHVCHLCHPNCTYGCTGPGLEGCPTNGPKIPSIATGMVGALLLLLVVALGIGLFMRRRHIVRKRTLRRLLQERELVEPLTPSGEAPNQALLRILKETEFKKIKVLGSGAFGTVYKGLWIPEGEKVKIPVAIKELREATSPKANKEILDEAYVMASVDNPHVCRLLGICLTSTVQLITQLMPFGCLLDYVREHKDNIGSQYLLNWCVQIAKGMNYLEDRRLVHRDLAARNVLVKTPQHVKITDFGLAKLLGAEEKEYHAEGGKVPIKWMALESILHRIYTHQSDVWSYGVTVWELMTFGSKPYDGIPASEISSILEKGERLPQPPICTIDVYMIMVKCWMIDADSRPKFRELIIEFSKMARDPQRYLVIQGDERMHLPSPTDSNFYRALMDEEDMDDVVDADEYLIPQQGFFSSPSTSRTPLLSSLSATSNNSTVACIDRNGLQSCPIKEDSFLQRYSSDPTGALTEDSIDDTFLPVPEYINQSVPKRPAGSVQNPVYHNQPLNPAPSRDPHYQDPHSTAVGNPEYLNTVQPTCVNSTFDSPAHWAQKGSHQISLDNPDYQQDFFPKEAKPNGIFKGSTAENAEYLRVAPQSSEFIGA
# [8] = target: Follistatin-related protein 3 (Homo sapiens) (UniProt O95633); test: compounds binding follistatin-related protein 3 – biochemical, small-molecule microarray, 635 nm fluorescence, primary screen (AID 1105); conditions: FSTL3 binding, higher = more signal;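 note: score merges emission near 667 nm and signal to noise per printed spot across three slides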
# Follistatin-related protein 3 (Homo sapiens), sequence (O95633 whole entry, looked up): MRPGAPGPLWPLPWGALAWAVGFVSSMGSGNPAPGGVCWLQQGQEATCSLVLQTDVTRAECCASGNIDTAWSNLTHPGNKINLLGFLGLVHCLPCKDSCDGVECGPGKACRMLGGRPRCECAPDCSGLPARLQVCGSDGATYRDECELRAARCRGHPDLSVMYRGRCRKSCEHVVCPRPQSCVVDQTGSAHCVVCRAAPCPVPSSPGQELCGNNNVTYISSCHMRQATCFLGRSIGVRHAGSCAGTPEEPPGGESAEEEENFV
# [9] = target: Dickkopf-related protein 1 (Homo sapiens) (UniProt O94907); test: small molecules binding DKK1 protein – biochemical, small-molecule microarray, 635 nm fluorescence scan, primary screen (AID 1106); conditions: higher = more signal;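 note: score merges emission near 667 nm with signal to noise over three replicate slides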
# Dickkopf-related protein 1 (Homo sapiens), sequence (O94907 whole entry, looked up): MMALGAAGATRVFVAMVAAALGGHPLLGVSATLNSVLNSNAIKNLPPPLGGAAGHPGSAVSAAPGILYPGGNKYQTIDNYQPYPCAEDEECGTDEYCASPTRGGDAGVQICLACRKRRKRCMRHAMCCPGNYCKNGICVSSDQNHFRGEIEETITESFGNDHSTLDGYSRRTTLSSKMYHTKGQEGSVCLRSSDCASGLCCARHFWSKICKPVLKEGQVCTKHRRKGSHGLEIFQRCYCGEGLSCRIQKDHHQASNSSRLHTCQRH
# [10] = tested on: Inhibin beta A chain (activin A); test: small molecules binding activin A – biochemical, small-molecule microarray, 635 nm fluorescence scan, primary screen (AID 1107); conditions: INHBA, higher = more signal;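 note: mouse activin A protein probed at 4.33 µg/mL on printed slides; score merges bound-protein fluorescence near 667 nm with spot signal-to-noise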
# [11] = tested on: Human papillomavirus type 1a protein E7 (residues 44-93); test: small molecules binding HPV E7 44-93 – biochemical, small-molecule microarray, residues 44-93, 635 nm fluorescence, primary screen (AID 1108); conditions: fluorescence 635 nm, higher = more signal;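 note: E7 fragment applied at 1 µg/mL in TBST for 1 h at 4 C; score combines spot fluorescence with its signal to noise ratio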
# [12] = hepatitis C replication reporter changes, two-sided – Huh7 cells, luciferase reporter, HCV replication inhibitor project, primary screen (AID 1109); conditions: Huh7 HCV replicon luciferase reporter, 48 h; higher = more signal;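 note: huh7 hepatoma cells harbouring a luciferase neomycin HCV replicon reporter; luciferase luminescence as measure of HCV replicon replication; test concentration not given here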
# [13] = target: Left-right determination factor 2 (Homo sapiens) (UniProt O00292); test: small molecules binding LEFTY2 protein – biochemical, small-molecule microarray, 635 nm fluorescence scan, primary screen (AID 1110); conditions: higher = more signal
# Left-right determination factor 2 (Homo sapiens), sequence (O00292 whole entry, looked up): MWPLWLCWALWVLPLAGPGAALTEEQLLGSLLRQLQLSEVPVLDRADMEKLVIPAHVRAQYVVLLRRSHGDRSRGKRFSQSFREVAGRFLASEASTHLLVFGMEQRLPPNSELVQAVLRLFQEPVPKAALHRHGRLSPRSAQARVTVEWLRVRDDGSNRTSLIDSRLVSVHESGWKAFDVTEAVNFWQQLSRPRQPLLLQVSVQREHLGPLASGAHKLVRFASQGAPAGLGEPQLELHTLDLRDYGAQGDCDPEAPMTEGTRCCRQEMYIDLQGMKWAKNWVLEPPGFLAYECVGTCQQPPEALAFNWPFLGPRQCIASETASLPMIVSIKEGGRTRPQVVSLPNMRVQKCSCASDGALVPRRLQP
# [14] = target: Calmodulin-1 (Homo sapiens) (UniProt P0DP23); test: small molecules binding calmodulin-1 with EGTA – biochemical, small-molecule microarray, Cy5-labelled CALM1, profiling panel (AID 1111); conditions: Cy5-CALM1 binding fluorescence, higher = more signal;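 note: labelled calmodulin applied in Tris saline Tween buffer holding calcium plus EGTA and DTT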
# [15] = target: Calmodulin-1 (Homo sapiens) (UniProt P0DP23); test: small molecules binding Ca-loaded calmodulin-1 – biochemical, small-molecule microarray, Cy5-labelled CALM1, plus calcium, artefact control for SMM control-protein annotation, profiling panel (AID 1112); conditions: Cy5-CALM1 binding fluorescence, higher = more signal;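 note: score merges spot fluorescence with signal to noise from triplicate slides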
# [16] = probe aWnt5a binding to arrayed compounds – biochemical, biotinylated probe, 635/667 nm fluorescence, primary screen (AID 1113); conditions: small-molecule microarray, higher = more signal;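 note: score merges 667 nm fluorescence intensity with signal-to-noise per printed feature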
# [17] = probe aShh binding to arrayed compounds – biochemical, biotinylated probe, 635/667 nm fluorescence, primary screen (AID 1114); conditions: small-molecule microarray, higher = more signal;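 note: probe is biotin-labelled aShh protein from a stem cell growth factor screen; measures binding of labelled protein to compounds printed on the slide; score merges feature fluorescence at 667 nm with signal-to-noise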
# [18] = probe aNog binding to arrayed compounds – biochemical, biotinylated probe, 635/667 nm fluorescence, primary screen (AID 1115); conditions: small-molecule microarray, higher = more signal;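 note: probe is biotinylated aNog protein used at 0.15 µg/mL for 1 h at 4 C; z-score combines 667 nm fluorescence of each spot with its signal to noise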
# [19] = target: Torsin-1A-interacting protein 1 (Homo sapiens) (UniProt Q5JTV8); test: compound microarray binding of lysate hLAP1 – cell lysate, small-molecule microarray, COS7 lysate, 635/667 nm fluorescence, primary screen (AID 1116); conditions: 635 nm fluorescence, higher = more signal
# Torsin-1A-interacting protein 1 (Homo sapiens), sequence (Q5JTV8 whole entry, looked up): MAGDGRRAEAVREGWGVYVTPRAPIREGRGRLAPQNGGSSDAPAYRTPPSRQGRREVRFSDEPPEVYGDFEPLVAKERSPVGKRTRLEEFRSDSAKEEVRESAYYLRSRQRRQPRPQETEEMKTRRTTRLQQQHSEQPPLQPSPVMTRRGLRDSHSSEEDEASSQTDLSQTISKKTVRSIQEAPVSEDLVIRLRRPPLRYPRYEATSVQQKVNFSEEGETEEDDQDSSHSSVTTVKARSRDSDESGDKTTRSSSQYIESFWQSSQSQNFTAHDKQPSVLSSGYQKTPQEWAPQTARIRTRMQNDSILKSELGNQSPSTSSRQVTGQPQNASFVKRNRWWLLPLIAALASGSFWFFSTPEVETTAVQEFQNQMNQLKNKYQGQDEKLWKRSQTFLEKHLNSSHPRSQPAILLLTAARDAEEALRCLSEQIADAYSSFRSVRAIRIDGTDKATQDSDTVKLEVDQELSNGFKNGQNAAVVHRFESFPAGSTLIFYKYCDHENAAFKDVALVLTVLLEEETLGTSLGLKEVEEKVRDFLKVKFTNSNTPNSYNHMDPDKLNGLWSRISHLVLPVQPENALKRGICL
# [20] = target: Alpha-bungarotoxin (Bungarus multicinctus) (UniProt P60615); test: compounds binding labelled alpha-BTX control protein – biochemical, small-molecule microarray, Alexa647 label, 635/667 nm fluorescence, artefact control for SMM control protein annotation, profiling panel (AID 1117); conditions: alpha-BTX-A647 binding fluorescence, higher = more signal
# Alpha-bungarotoxin (Bungarus multicinctus), sequence (P60615 whole entry, looked up): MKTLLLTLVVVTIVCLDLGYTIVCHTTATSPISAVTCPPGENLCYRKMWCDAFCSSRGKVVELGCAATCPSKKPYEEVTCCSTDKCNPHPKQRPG
SMILES,composite z-score [1],composite z-score [2],composite z-score [3],z-score [4],composite z-score [5],composite z-score [6],composite z-score [7],composite z-score [8],composite z-score [9],composite z-score [10],composite z-score [11],z-score [12],composite z-score [13],composite z-score [14],composite z-score [15],composite z-score [16],composite z-score [17],composite z-score [18],composite z-score [19],composite z-score [20]
CC(C)C(O)C1C=CC2C(=O)N(c3ccccc3)C(=O)C2N1Nc1ccc(C#N)cc1 (stereo not given),1.08,1.27,1.26,0.251 (inactive),1.17,0.681,0.0839,1.22,-0.512,0.942,0.931,0.993,1.11,0.875,0.717,-0.0522,-0.452,0.843,0.892,1.36
O=C/C=C/c1ccc(Cl)cc1,-0.34,-0.235,0.0073,-1.05 (inactive),-0.513,-0.966,-0.301,0.0697,0.0956,0.934,-1.74,-0.482,0.163,-0.925,-0.0367,-0.0846,-0.147,-0.426,-0.381,0.0933
Cc1ccc(S[C@]2(C(=O)NCc3ccccc3)CC(=O)N(Cc3ccccc3)[C@@H]2c2ccc(CO)cc2)cc1,0.979,0.114,0.694,0.643 (inactive),-0.173,-0.789,-1.22,-1.01,-0.799,-0.317,1.42,-2.1,-0.934,-0.344,-0.195,-0.0395,-0.0977,-0.364,1.2,-0.593
COC(=O)[C@@]1(Cc2ccc(OC)cc2)[C@H]2c3cc(C(=O)N4CCCC4)n(Cc4ccccn4)c3C[C@H]2CN1C(=O)c1ccccc1,0.987,1.33,1.3,-3.17 (inactive),0.928,1.2,-0.0442,0.182,-0.899,0.673,1.48,-1.52,-0.662,1.42,0.816,0.202,-0.0069,2.04,1.07,0.65
O=C1c2ccccc2[C@@]2(Cc3ccccc3N(Cc3ccccc3)C2=O)[C@H](c2ccc(CO)cc2)N1C1CCCCC1,1.3,-0.367,-0.292,-0.322 (inactive),0.831,0.152,0.131,0.41,0.662,0.784,0.438,-0.717,0.186,0.0329,-0.105,-0.202,0.0062,-0.444,-0.345,0.0868
O=C1OCCC=C[C@H]2OC34C=CCN(c5ccc6ccccc6c5)C(=O)[C@H]3N(CCCCCO)C(=O)[C@@H]4C12 (stereo not given in full),1.8,0.0672,0.597,-0.606 (inactive),-0.408,-0.224,-0.162,-0.662,-0.731,0.218,0.444,-0.345,-1.05,-0.491,-0.0432,-0.147,-0.0011,0.438,1.92,-0.264
C[C@]1(C(=O)NCc2ccccc2)c2ccccc2C(=O)N(Cc2cc(F)cc(C(F)(F)F)c2)[C@H]1c1ccc(CO)cc1,0.876,0.214,0.637,-0.102 (inactive),-0.384,-0.422,-0.505,-1.45,-1.21,-0.185,0.376,-0.44,-1.57,-0.595,0.173,-0.0685,0.0469,-0.427,-0.168,0.0471
COc1cc2c(cc1O)C(C)N(Cc1cccc(OC(F)(F)F)c1)CC2 (stereo not given),1.7,0.0376,0.23,-0.0689 (inactive),1.24,0.219,-0.425,0.514,0.188,0.902,1.37,-0.815,-0.442,0.854,0.938,-0.0445,0.0326,0.582,1.67,0.514
O=C1C[C@]2(c3ccc([N+](=O)[O-])cc3)C(=O)N(CC(F)(F)F)c3cc(CO)ccc3[C@H]2N1CC12CC3CC(CC(C3)C1)C2,1.75,-0.157,0.115,0.452 (inactive),0.0399,0.284,-0.736,0.23,0.301,0.36,0.193,-0.156,-0.211,-0.28,-0.285,-0.147,-0.229,-0.364,-0.371,0.224
O=C1C=CC(=O)[C@@H]2CC(COc3ccccc3)=C3[C@@H](CCc4ccccc4)OB(O)C[C@@H]3[C@H]12,0.403,-0.339,-0.523,2.04 (inactive),0.545,0.34,0.515,0.887,1.07,0.72,0.23,-1.64,0.41,-0.413,-1.09,-0.0819,0.0121,-0.175,0.0342,0.361
[N-]=[N+]=NCc1ccccc1C[C@]1(C(=O)NCCN2CCOCC2)N=C(c2ccc(OCCCO)cc2)O[C@H]1c1ccccc1N=[N+]=[N-],0.8,0.838,1.11,-0.947 (inactive),0.636,1.15,0.294,0.504,-0.233,0.819,0.927,-1.76,0.391,1.2,0.655,0.0903,0.21,1.73,1.51,0.919
COC(=O)[C@@]1(Cc2ccc(OC)cc2)[C@H]2c3cc(C(=O)N(C)C)n(Cc4c(OC)[nH]cc(C)c4=O)c3C[C@H]2CN1C(=O)c1ccccc1,1.04,1.8,0.628,-1.07 (inactive),0.0004,-0.208,0.197,0.037,-0.41,1.23,-0.117,-1.1,0.464,0.352,-0.117,-0.16,-0.352,-0.248,0.808,-0.0941
COc1ccc(C#Cc2ccc3c(c2)[C@]2(C(=O)N3)[C@H](c3ccc(O)cc3)N3[C@H](c4ccccc4)[C@H](c4ccccc4)OC(=O)[C@H]3[C@@H]2C(=O)N2CCCCCCC2)cc1,1.39,2.69,1.52,-0.844 (inactive),1.22,1.33,1.18,1.61,1.61,1.78,1.33,-1.01,1.07,2.7,1.41,0.754,2.15,2.75,4.61,1.83
CCOC(=O)C1=CC[C@@H](c2ccccc2Cl)N(S(=O)(=O)c2ccc(C)cc2)C1,1.17,0.342,0.928,-1.97 (inactive),0.403,0.196,-0.138,0.0633,-0.794,0.304,0.948,-2.7,-0.462,1.52,0.784,-0.117,-0.167,1.25,1.56,0.407
C=CCC(OC(C)=O)[C@@H]1[C@@H](N(Cc2cc3ccccc3o2)C(=O)c2ccc(C)cc2)c2cc(OCCCO)ccc2N1C(=O)c1ccc2ccccc2c1 (stereo not given in full),-0.119,-0.0022,0.263,-0.422 (inactive),0.299,-0.274,0.105,0.194,0.0379,1.46,0.0468,-0.274,0.161,-0.0375,0.37,-0.0644,0.313,-0.314,0.189,-0.298
COCCCNC(=O)[C@@]1(C)c2ccccc2C(=O)N(Cc2cc(C(F)(F)F)cc(C(F)(F)F)c2)[C@H]1c1ccc(CO)cc1,1.48,-0.0291,0.945,0.803 (inactive),-0.607,-0.514,-1.24,-0.875,-1.62,-0.754,1.32,0.261,-1.8,0.0356,0.378,-0.154,-0.0626,0.583,-0.235,1.41
C=CCNC(=O)[C@H]1[C@@H]2C(=O)O[C@@H](c3ccccc3)[C@@H](c3ccccc3)N2[C@@H](c2ccc(O)cc2)[C@]12C(=O)N(C(=O)OCCOC)c1ccc(C#CCCO)cc12,1.29,0.303,0.272,0.271 (inactive),1.18,0.713,-0.248,-0.0994,-0.0705,0.681,0.889,-0.605,-0.166,0.0387,0.171,-0.185,0.0639,-0.332,1.35,1.25
